In PubChem BioAssay one finds composite z-score and z-score data, which are given here for six compounds.

SMILES strings stand for the structures. Calls of active or inactive are those of the source.

Test [1] has as its system Plasmodium falciparum Sir2 (PF13_0152, Sir2A). The experiment in a line: Plasmodium falciparum Sir2A binding compounds – biochemical, small-molecule microarray, 635 nm fluorescence, primary screen (AID 1098).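 Also: score merges spot fluorescence intensity with its signal-to-noise ratio.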 As to conditions: fluorescence 635 nm, higher = more signal.
Test [2] in a line: probe aDKK1 binding to arrayed compounds – biochemical, biotinylated probe, 635/667 nm fluorescence, primary screen (AID 1099).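 Also: score merges 667nm spot fluorescence with signal to noise across triplicate slides.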 As to conditions: small-molecule microarray, higher = more signal.
A short description of test [3]: probe aCHRDL2 binding to arrayed compounds – biochemical, biotinylated probe, 635/667 nm fluorescence, primary screen (AID 1100). As to conditions: small-molecule microarray, higher = more signal.
A short description of test [4]: change in splice reporter luminescence, either direction, cell-based, HEK293, spliceosome inhibition project, primary screen (AID 1101).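 Also: HEK293 cells carrying a splicing-competent luciferase reporter gene; test concentration not given here.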 The settings on record: HEK293 splicing luciferase reporter, 24 h, higher = more signal, called active from +8 up or from −8 down. A general note: Reporter assays use an easily measured gene product as a stand-in for the process of interest.

Test [5] deals with Fibroblast growth factor 10 (Homo sapiens) (UniProt O15520). The experiment in a line: compounds binding fibroblast growth factor 10 – biochemical, small-molecule microarray, 635 nm fluorescence, primary screen (AID 1102). As to conditions: FGF10 binding, fluorescence 635 nm, higher = more signal.
Sequence of Fibroblast growth factor 10 (Homo sapiens) (O15520 whole entry, looked up): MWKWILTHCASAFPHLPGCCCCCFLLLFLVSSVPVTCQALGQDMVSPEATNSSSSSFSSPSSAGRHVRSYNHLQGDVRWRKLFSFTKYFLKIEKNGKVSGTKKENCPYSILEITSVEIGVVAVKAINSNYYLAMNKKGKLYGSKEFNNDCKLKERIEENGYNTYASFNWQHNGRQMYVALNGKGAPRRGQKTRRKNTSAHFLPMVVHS
For test [6], the system named is glycogen synthase kinase-3 (GSK3A per assay name; protocol says GSK3B). The experiment in a line: compounds binding glycogen synthase kinase-3 – biochemical, small-molecule microarray, 635 nm fluorescence, GSK3A, primary screen (AID 1103). Also: the record names both GSK3A and GSK3B. As to conditions: fluorescence 635 nm, higher = more signal.
Test [7] deals with Epidermal growth factor receptor (Homo sapiens) (UniProt P00533). The experiment in a line: compounds binding epidermal growth factor receptor – biochemical, small-molecule microarray, 635 nm fluorescence, primary screen (AID 1104).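 Also: score merges 667 nm emission intensity with spot signal to noise over triplicate slides.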 As to conditions: EGFR binding, higher = more signal.
Sequence of Epidermal growth factor receptor (Homo sapiens) (P00533 whole entry, looked up): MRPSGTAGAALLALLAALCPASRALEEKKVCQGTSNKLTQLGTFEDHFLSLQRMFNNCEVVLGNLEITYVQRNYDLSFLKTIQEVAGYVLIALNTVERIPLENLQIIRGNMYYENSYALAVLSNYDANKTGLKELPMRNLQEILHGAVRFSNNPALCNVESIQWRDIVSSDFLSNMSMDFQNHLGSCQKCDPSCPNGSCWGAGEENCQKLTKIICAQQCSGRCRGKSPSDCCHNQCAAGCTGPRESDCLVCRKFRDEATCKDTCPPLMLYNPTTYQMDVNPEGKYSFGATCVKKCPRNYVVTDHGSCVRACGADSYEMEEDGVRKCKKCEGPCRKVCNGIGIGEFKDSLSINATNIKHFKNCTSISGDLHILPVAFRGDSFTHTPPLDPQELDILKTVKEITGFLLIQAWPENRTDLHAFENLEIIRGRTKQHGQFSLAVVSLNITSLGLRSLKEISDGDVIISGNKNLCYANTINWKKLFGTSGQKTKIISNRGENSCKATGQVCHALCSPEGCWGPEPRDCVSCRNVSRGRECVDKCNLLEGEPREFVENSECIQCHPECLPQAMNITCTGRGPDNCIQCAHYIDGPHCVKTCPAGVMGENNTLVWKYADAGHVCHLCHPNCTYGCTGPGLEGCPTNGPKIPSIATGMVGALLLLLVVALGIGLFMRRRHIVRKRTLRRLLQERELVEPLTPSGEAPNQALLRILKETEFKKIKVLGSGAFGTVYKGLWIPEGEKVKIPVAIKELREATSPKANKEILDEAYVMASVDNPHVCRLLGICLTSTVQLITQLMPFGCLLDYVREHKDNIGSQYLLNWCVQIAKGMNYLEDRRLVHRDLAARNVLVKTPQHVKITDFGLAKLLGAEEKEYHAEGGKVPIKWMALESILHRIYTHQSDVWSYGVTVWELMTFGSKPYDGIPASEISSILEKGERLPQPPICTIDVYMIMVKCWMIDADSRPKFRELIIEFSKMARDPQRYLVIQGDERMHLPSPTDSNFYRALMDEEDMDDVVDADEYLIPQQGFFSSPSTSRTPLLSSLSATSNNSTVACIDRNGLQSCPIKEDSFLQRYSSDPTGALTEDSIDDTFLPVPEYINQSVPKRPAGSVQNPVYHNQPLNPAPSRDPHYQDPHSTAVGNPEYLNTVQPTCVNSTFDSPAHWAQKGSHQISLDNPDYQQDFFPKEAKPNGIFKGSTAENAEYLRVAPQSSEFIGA
For test [8], the target named is Follistatin-related protein 3 (Homo sapiens) (UniProt O95633). The experiment in a line: compounds binding follistatin-related protein 3 – biochemical, small-molecule microarray, 635 nm fluorescence, primary screen (AID 1105).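 Also: score merges emission near 667 nm and signal to noise per printed spot across three slides.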 The settings on record: FSTL3 binding, higher = more signal.
Sequence of Follistatin-related protein 3 (Homo sapiens) (O95633 whole entry, looked up): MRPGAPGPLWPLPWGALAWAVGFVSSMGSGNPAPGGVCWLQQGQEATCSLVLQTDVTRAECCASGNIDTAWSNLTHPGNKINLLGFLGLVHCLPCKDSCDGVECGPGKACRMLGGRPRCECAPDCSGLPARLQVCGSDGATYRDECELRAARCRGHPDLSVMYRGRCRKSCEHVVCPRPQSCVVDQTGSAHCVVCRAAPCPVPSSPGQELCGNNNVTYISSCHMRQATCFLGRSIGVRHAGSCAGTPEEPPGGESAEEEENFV
For test [9], the target named is Dickkopf-related protein 1 (Homo sapiens) (UniProt O94907). The experiment in a line: small molecules binding DKK1 protein – biochemical, small-molecule microarray, 635 nm fluorescence scan, primary screen (AID 1106).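 Also: score merges emission near 667 nm with signal to noise over three replicate slides.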 As to conditions: higher = more signal.
Sequence of Dickkopf-related protein 1 (Homo sapiens) (O94907 whole entry, looked up): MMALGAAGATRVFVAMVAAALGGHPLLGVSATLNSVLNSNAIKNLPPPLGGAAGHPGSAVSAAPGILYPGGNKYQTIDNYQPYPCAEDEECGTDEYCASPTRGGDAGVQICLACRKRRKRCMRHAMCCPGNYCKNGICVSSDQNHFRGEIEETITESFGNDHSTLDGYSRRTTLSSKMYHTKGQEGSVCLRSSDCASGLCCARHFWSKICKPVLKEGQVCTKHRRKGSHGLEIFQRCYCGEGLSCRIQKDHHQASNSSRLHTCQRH
Test [10] concerns Inhibin beta A chain (activin A). The experiment in a line: small molecules binding activin A – biochemical, small-molecule microarray, 635 nm fluorescence scan, primary screen (AID 1107).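 Also: mouse activin A protein probed at 4.33 µg/mL on printed slides; score merges bound-protein fluorescence near 667 nm with spot signal-to-noise.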 As to conditions: INHBA, higher = more signal.
For test [11], the system named is Human papillomavirus type 1a protein E7 (residues 44-93). The experiment in a line: small molecules binding HPV E7 44-93 – biochemical, small-molecule microarray, residues 44-93, 635 nm fluorescence, primary screen (AID 1108).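 Also: E7 fragment applied at 1 µg/mL in TBST for 1 h at 4 C; score combines spot fluorescence with its signal to noise ratio.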 As to conditions: fluorescence 635 nm, higher = more signal.
The nature of test [12]: hepatitis C replication reporter changes, two-sided – Huh7 cells, luciferase reporter, HCV replication inhibitor project, primary screen (AID 1109).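 Also: huh7 hepatoma cells harbouring a luciferase neomycin HCV replicon reporter; luciferase luminescence as measure of HCV replicon replication; test concentration not given here.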 The settings on record: Huh7 HCV replicon luciferase reporter, 48 h; higher = more signal.
Test [13] deals with Left-right determination factor 2 (Homo sapiens) (UniProt O00292). The experiment in a line: small molecules binding LEFTY2 protein – biochemical, small-molecule microarray, 635 nm fluorescence scan, primary screen (AID 1110). As to conditions: higher = more signal.
Sequence of Left-right determination factor 2 (Homo sapiens) (O00292 whole entry, looked up): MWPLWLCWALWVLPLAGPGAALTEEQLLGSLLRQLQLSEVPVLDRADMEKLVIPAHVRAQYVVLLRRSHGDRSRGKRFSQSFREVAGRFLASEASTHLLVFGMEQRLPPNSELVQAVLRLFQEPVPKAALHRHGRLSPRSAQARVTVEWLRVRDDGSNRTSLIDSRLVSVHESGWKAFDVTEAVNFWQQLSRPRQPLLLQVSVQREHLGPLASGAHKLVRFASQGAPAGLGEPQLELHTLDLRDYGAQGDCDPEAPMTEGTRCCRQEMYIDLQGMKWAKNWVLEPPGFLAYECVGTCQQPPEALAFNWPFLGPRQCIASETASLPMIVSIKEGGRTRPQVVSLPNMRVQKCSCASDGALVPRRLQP
Test [14] has as its target Calmodulin-1 (Homo sapiens) (UniProt P0DP23). The experiment in a line: small molecules binding calmodulin-1 with EGTA – biochemical, small-molecule microarray, Cy5-labelled CALM1, profiling panel (AID 1111).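 Also: labelled calmodulin applied in Tris saline Tween buffer holding calcium plus EGTA and DTT.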 The settings on record: Cy5-CALM1 binding fluorescence, higher = more signal.
The target is the same in test [15]. The experiment in a line: small molecules binding Ca-loaded calmodulin-1 – biochemical, small-molecule microarray, Cy5-labelled CALM1, plus calcium, artefact control for SMM control-protein annotation, profiling panel (AID 1112).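 Also: score merges spot fluorescence with signal to noise from triplicate slides.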 The settings on record: Cy5-CALM1 binding fluorescence, higher = more signal.
Test [16] in a line: probe aWnt5a binding to arrayed compounds – biochemical, biotinylated probe, 635/667 nm fluorescence, primary screen (AID 1113).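 Also: score merges 667 nm fluorescence intensity with signal-to-noise per printed feature.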 As to conditions: small-molecule microarray, higher = more signal.
A short description of test [17]: probe aShh binding to arrayed compounds – biochemical, biotinylated probe, 635/667 nm fluorescence, primary screen (AID 1114).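 Also: probe is biotin-labelled aShh protein from a stem cell growth factor screen; measures binding of labelled protein to compounds printed on the slide; score merges feature fluorescence at 667 nm with signal-to-noise.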 As to conditions: small-molecule microarray, higher = more signal.
Test [18] is described as follows: probe aNog binding to arrayed compounds – biochemical, biotinylated probe, 635/667 nm fluorescence, primary screen (AID 1115).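 Also: probe is biotinylated aNog protein used at 0.15 µg/mL for 1 h at 4 C; z-score combines 667 nm fluorescence of each spot with its signal to noise.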 As to conditions: small-molecule microarray, higher = more signal.
For test [19], the target named is Torsin-1A-interacting protein 1 (Homo sapiens) (UniProt Q5JTV8). The experiment in a line: compound microarray binding of lysate hLAP1 – cell lysate, small-molecule microarray, COS7 lysate, 635/667 nm fluorescence, primary screen (AID 1116). The settings on record: 635 nm fluorescence, higher = more signal.
Sequence of Torsin-1A-interacting protein 1 (Homo sapiens) (Q5JTV8 whole entry, looked up): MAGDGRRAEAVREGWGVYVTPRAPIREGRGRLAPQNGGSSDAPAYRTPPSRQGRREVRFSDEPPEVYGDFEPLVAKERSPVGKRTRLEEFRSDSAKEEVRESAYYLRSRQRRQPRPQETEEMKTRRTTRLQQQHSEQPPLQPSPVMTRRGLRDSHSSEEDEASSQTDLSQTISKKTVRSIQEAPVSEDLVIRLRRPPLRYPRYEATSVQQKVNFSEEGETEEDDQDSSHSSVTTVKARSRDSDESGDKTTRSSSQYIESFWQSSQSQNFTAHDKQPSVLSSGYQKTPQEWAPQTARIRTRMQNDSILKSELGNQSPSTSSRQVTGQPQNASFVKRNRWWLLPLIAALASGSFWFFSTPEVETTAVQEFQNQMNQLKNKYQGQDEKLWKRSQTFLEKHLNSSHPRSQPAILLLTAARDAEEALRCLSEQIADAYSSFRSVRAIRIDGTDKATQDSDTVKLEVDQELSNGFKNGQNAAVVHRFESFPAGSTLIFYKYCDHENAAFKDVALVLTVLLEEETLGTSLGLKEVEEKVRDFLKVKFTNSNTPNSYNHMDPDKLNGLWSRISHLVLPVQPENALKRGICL
The target of test [20] is Alpha-bungarotoxin (Bungarus multicinctus) (UniProt P60615). The experiment in a line: compounds binding labelled alpha-BTX control protein – biochemical, small-molecule microarray, Alexa647 label, 635/667 nm fluorescence, artefact control for SMM control protein annotation, profiling panel (AID 1117). The settings on record: alpha-BTX-A647 binding fluorescence, higher = more signal.
Sequence of Alpha-bungarotoxin (Bungarus multicinctus) (P60615 whole entry, looked up): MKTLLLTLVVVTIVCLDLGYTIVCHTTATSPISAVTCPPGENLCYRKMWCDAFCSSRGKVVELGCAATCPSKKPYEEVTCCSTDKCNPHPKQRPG

Turning to `COC(=O)[C@@]1(Cc2ccc(OC)cc2)[C@H]2c3cc(C(=O)N4CCCC4)n(Cc4cccc5ccccc45)c3C[C@H]2CN1C(=O)c1ccccc1`, the composite z-score in test [1] was 0.654; in [2], 0.741; in test [3] it was 1.08; in [5], 0.821; in [6], 0.407; in test [7], -0.282. The composite z-score in test [8] was 0.293; in test [9], -0.724; in [10], 0.849; in test [11], 0.764; in test [13], -0.58; in test [14], 1.38. The composite z-score in test [15] is 0.498; in [16], 0.0913; in [17] it was 0.521; in test [18], 1.95; in test [19] it was 1.3; in test [20], 0.716. The figures for the z-score in test [4] and in test [12] were -0.261 (inactive) and -0.356, respectively.
As for `CCOc1cc(C(O)C2C=CC3C(=O)N(C)C(=O)C3N2Nc2ccccc2)ccc1O` (stereo not given), the composite z-score was found to be 0.764 in test [1]; 0.791 in test [2]; 0.0692 in [3]; 0.736 in [5]; 0.57 in test [6]; 0.0228 in test [7]. The composite z-score in test [8] is 0.0592; in test [9] it was -0.329; in test [10], 0.569; in [11] it was 1.24; in test [13], 0.0031; in [14], 0.796. Also, the composite z-score in [15] is -0.211; in [16], -0.0165; in [17], -0.155; in test [18] it was -0.145; in [19] it was 1.92; in test [20] it was 0.848. Besides, the z-score in test [4] was 0.719 (inactive); in test [12], -0.146.
For `[N-]=[N+]=NCc1ccccc1[C@H]1OC(c2ccc(OCCCO)cc2)=N[C@@]1(CCS(=O)(=O)c1ccccc1)C(=O)N1CCCCC1`, the composite z-score in test [1] was 1.15; in test [2], 1.05; in [3] it was 1.42; in test [5], 0.644; in [6], 1.28; in test [7] it was 0.169. Besides, the composite z-score in [8] was 0.909; in test [9], -0.202; in test [10] it was 1.57; in [11], -0.695; in test [13], 0.651; in test [14], 2.25. Further, the composite z-score in test [15] was found to be 0.735; in test [16], 0.16; in [17], 0.385; in test [18] it was 1.15; in [19] it was 1.22; in [20] it was 2.96. The z-score in [4] is -0.33 (inactive); in [12] it was -1.11.
As for `N#Cc1ccc(NN2C(C(O)c3ccc(F)cc3)C=CC3C(=O)N(c4ccccc4)C(=O)C32)cc1` (stereo not given), the composite z-score in [1] was 1.3; in [2], 0.151; in test [3], 0.581; in test [5] it was -0.286; in test [6], -0.0563; in [7], -0.746. For the same compound, the composite z-score in [8] was -0.0131; in test [9], -0.716; in test [10], 0.856; in test [11], 0.771; in [13], -0.81; in test [14], 2.39. Further, the composite z-score in test [15] is 1.04; in test [16], 0.0334; in [17], -0.0578; in [18], 1.83; in test [19], 2.24; in test [20], 1.05. For the same compound, the z-score was 1.52 (inactive) in test [4] and -0.41 in test [12].
Turning to `CC(C)C[C@@H]1NC(=O)[C@@H]2C[C@H](C(=O)NCCCCCN)[C@H](c3ccc(O)cc3)N2C1=O`, the composite z-score in [1] came out at 0.311; in [2], 0.283; in test [3], 0.403; in test [5] it was 0.843; in [6], 1.31; in [7], 0.0233. The composite z-score in test [8] stood at 1.26; in test [9], 0.93; in [10], 0.585; in test [11] it was 1.36; in [13], 1.46; in [14] it was 1.17. Besides, the composite z-score in [15] was 0.953; in test [16] it was -0.0194; in test [17] it was 0.108; in [18] it was -0.651; in test [19], 1.19; in test [20], 1.2. The z-score in test [4] was 0.103 (inactive); in [12] it was -0.196.
On to `CC(C)N1C(=O)C[C@@](C(=O)NCCCN(C)C)(c2ccc([N+](=O)[O-])cc2)[C@H]1c1ccc(CO)cc1`, for which the composite z-score in test [1] is -0.133; in test [2], -0.253; in test [3] it was 0.692; in test [5], -0.532; in test [6] it was -0.777; in test [7] it was -0.496. Further, the composite z-score in test [8] was -0.309; in test [9], -0.197; in [10], 0.698; in test [11] it was -0.218; in test [13], -0.438; in [14], -0.194. For the same compound, the composite z-score in [15] was -0.774; in test [16], -0.113; in test [17], 0.0062; in [18], -0.141; in test [19], 0.0945; in [20], 0.942. The z-score in [4] was 0.313 (inactive); in test [12], -0.581.
